This excerpt belongs to a sample that is enriched for hits.
IL1B secr inh: blocks inflammasome-driven IL-1 beta release; THP-1 LPS/ATP IL-1B secretion, AlphaLISA, 16 h; hits give low values; activity change, % at 57.5 µM; 360,000 tested, 4.7% active; in the data active = activity change below about -50%; inconclusive = mostly about -30% to -49%
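Secreted IL-1B measured by AlphaLISA bead assay after 16 h compound exposure of THP-1 cells; compounds (final up to 57.5 uM) added 1 h before LPS (250 ng/mL) and ATP (1.25 mM) stimulation; lower signal means less secretion.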
HT1080NT lethal: kills 2HG-producing HT-1080-NT fibrosarcoma cells. AID 686970. Potency, µM (top dose mostly 46.1 µM), for inactives: at the top dose activity, negative = less viability, usual class: cytotoxic. HT-1080-NT fibrosarcoma viability, CellTiter-Glo ATP luminescence, 48 h. 360,000 tested, 1.6% active;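 also: NT is the 2HG producing partner of a matched IDH1 knockdown line; potency is read from the fitted curve at half-maximal effect; 0% = DMSO-treated cells and -100% = media-only wells without cells; nearly all actives have a fitted effect of over 55% in size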
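Viability by CellTiter-Glo luminescence after 48 h compound exposure at 37C of HT-1080-NT cells (750/well, RPMI, 5% FBS). % activity scaled between DMSO wells and medium-only wells, then curve-fitted and categorized by curve class.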
TDP1 cell noCPT: qHTS for Inhibitors of human tyrosyl-DNA phosphodiesterase 1 (TDP1): qHTS in cells in absence of CPT. AID 686978, 2013. DT40 Tdp1-/- hTDP1 cells, no CPT, ATP luminescence, 48 h. Potency, µM (titrated, usually from 46.2 µM), inactives show at the highest dose activity change, negative = growth inhibition, actives largely listed as inhibitors. 420,000 tested, 15% active; also: potency is read from the fitted curve at half-maximal effect; nearly all actives have a fitted effect of over 55% in size
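Growth of hTDP1-complemented DT40 Tdp1-knockout cells is measured by ATP luminescence after at least 48 hr compound exposure at 37 °C, with DMSO substituting for the 20 nM CPT used in the parallel screen.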
TDP1 cell CPT: DT40-hTDP1 cell growth loss with CPT. AID 686979. Potency, µM (titrated, usually from 46.2 µM), without a hit: at the highest dose activity change, negative = growth inhibition, hits mostly inhibitors. 420,000 tested, 12% active. chicken DT40 Tdp1-/-;hTDP1 cells + 20 nM CPT, ATP luminescence, 48 h; also: potency is read from the fitted curve at half-maximal effect; nearly all actives have a fitted effect of over 55% in size
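Chicken DT40 Tdp1-/- cells stably complemented with human TDP1 were seeded at 400 cells/well in medium containing 20 nM camptothecin, exposed to pin-transferred compounds, and grown at 37 °C for at least 48 hr. Viability was read as ATP luminescence.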
HT1080 IDH1KD tx: toxicity to HT-1080 IDH1 knockdown cells (counter line). 360,000 tested, 2% active. HT-1080 IDH1 knockdown viability, ATP luminescence, 48 h. Potency, µM (series often up to 46.1 µM), for inactives: at the top dose activity, negative = toxicity, actives largely listed as cytotoxic;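 also: potency is read from the fitted curve at half-maximal effect; 0% = DMSO wells and -100% = cell-free medium wells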
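In this qHTS, HT-1080 cells depleted of IDH1 are exposed for 48 h at 37 °C to compound titrations. Toxicity is scored from CellTiter-Glo luminescence, with DMSO as full viability and medium alone as none.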
12-LOX inh: ALOX12 (human) lipoxygenase inhibition. 580,000 tested, 1.1% active. AID 1671190. Potency, µM (highest dose often 108 µM), inactives show at the top dose activity change, negative = inhibition, hits mostly inhibitors. purified 12hLO, xylenol orange hydroperoxide absorbance; also: potency is read from the fitted curve at half-maximal effect
Target sequence (P18054 whole entry, looked up): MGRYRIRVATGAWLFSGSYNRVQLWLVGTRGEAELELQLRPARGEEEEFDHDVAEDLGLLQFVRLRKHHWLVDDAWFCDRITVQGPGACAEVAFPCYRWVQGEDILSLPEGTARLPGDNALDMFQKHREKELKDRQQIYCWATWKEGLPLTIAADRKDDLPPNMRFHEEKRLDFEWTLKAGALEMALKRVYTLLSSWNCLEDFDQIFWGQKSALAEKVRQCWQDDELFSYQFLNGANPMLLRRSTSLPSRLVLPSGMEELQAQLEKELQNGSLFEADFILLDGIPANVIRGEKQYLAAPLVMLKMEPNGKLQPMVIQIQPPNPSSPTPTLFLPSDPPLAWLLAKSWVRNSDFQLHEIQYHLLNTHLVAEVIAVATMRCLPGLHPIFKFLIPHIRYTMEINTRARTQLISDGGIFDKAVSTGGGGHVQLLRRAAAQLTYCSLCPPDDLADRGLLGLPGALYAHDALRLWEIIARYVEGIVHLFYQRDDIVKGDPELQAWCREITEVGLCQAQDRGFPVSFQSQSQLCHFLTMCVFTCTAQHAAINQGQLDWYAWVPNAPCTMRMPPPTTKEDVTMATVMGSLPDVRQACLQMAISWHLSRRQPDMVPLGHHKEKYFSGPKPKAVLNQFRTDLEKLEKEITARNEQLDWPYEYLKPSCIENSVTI
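Hydroperoxide product was detected by ferrous iron/xylenol orange as the 573 to 405 nm absorbance ratio. Arachidonic acid at 40 uM (final) was turned over for 30 min at room temperature by 150 nM human 12hLO, pH 7.0 Hepes buffer, after 15 min compound preincubation.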
Active calls of the source: *; i = inactive; ? = inconclusive; · = not tested or not shown; [ ] = another dose, or the depositor's remark. Unless noted, calls follow the shape of the dose curve; as a rule, active = well fitted curve in the direction sought with a large enough effect; inconclusive = small, poorly fitted or top-dose-only effect, or another doubt; inactive = no such curve, though single readings can be large; an effect the other way counts as inactive or inconclusive. Unless noted, % is scaled to controls: 0 for no effect and ±100 for the full control effect.

SMILES	IL1B secr inh	HT1080NT lethal	TDP1 cell noCPT	TDP1 cell CPT	HT1080 IDH1KD tx	12-LOX inh
COc1nc(OC)nc(Oc2ccc(Cl)cc2[N+](=O)[O-])n1	-3	7%	-1%	1%	-4%	18%
COC(=O)CNC(=O)c1cc(-c2ccc(Cl)nc2)c2cnn(C)c2n1	·	·	·	·	·	3%[6.33 µM]
Cc1ccc(NC(=S)NC2CCN(Cc3ccccc3)CC2)cc1	-20	8%	?	?	9%	-10%
C=CCNC(=S)Nc1ccc(Br)cc1	·	·	·	·	·	-27%
O=C(CN1C(=O)CSc2ccc(S(=O)(=O)N3CCCCC3)cc21)NCc1ccc(F)cc1Cl	·	·	?	23µM*	·	-12%
CCc1ccc(NC(=O)CSc2nc3ccccc3c(=O)n2CCC(=O)NC2CCCCC2)cc1	·	·	3%	-2%	·	-10%
Cc1ccc2[nH]c3c(c2c1)CN(C(=O)CN1CCN(Cc2ccc4c(c2)OCO4)CC1)CC3	-21	21µM*	?	?	?	?
Cn1nc(-c2ccc(OCC(N)=O)cc2)c2ccccc2c1=O	10	10%	2%	-2%	2%	0%
Cc1nn(C)cc1CN(C)Cc1cn(C)nc1-c1ccc(C2CCCCC2)cc1	·	·	·	·	·	35%
COc1ccc(CCn2c(=N)c(C(=O)NCc3ccco3)cc3c(=O)n4ccccc4nc32)cc1	-54*	?	23µM*	?	13µM*	-13%
COc1ccc(CNC(=O)C(CC(C)C)N2Cc3ccccc3C2=O)cc1 (stereo unspecified)	·	·	?	?	·	-12%
O=C/C=C/c1ccccc1[N+](=O)[O-]	·	·	·	·	·	-30%
CC(=O)N1c2ccc(S(=O)(=O)NCCC(=O)NCCc3cccc(C)c3)cc2CC1C (stereo unspecified)	-1	9%	-22%	?	4%	-2%
CC(C)(C)c1ccc(S(=O)(=O)NNC(=O)c2cc3ccccc3[nH]2)cc1	5	21µM*	?	?	21µM*	?
COC(=O)Cn1cc(/C=C2/SC(=O)N(C(C)C)C2=O)c2ccccc21	·	·	·	·	·	-21%
Cc1ccc(NC(=O)c2cc(N3C(=O)C=CC3=O)ccc2N2CCOCC2)cc1Cl	-57*	-3%	3.7µM*	4.1µM*	16µM*	13µM*
O=C(COc1ccccc1[N+](=O)[O-])Nc1ccc(-c2nc3ccccc3s2)cc1	·	·	21µM*	21µM*	·	-13%
Cc1nc(SCC(=O)Nc2ccc3c(c2)OCO3)c(C#N)c2c1CCCC2	-22	-1%	18µM*	21µM*	-6%	i
CCOC(=O)N1CCC(Nc2c(N3CCN(c4cccc(C(F)(F)F)c4)CC3)c(=O)c2=O)CC1	-21	3%	?	23µM*	5%	6%
O=C(N/N=C/c1ccccc1F)c1csc2ccccc12	·	·	·	·	·	-13%
COc1ccc(-c2sc3cc4c(cc3c2-c2ccc3c(c2)OCCO3)OCO4)cc1	13	11%	?	?	7%	-2%
CC(C)C[C@H](NC(=O)[C@H](Cc1ccccc1)NC(=O)c1cnccn1)B(O)O	·	·	0.0075µM*	0.0042µM*	·	3%[57.4 µM]
COc1ccccc1C1=NOC(C(=O)Nc2cc(C)nn2-c2ccccc2)C1 (stereo unspecified)	·	·	·	·	·	6%
CCOc1ccc(CN2CC[C@@](C)(O)[C@H](N3CCCC3)C2)cc1	·	·	·	·	·	69%
CCOc1ccc(C2C(=O)N(C3CCCCCC3)CC(=O)N2Cc2ccc(C)cc2)cc1OC (stereo unspecified)	·	·	23µM*	23µM*	·	-21%
SMILES	IL1B secr inh	HT1080NT lethal	TDP1 cell noCPT	TDP1 cell CPT	HT1080 IDH1KD tx	12-LOX inh
O=Cc1cccc(N2CCN(C(=O)c3ccncc3)CC2=O)c1	·	·	·	·	·	2%[6.33 µM]
CCOc1ccc(CSCCNC(=S)Nc2ccc(OC)cc2)cc1	-3	?	23µM*	?	-17%	45µM*
COc1cc(CNCc2cc(OC)ccc2OC)cc(OC)c1	-57*	3%	-26%	?	1%	?
N#C/C(=C(/O)COc1ccccc1)c1nc2ccccc2s1	8	0%	?	-17%	7%	-2%
CCC(C(=O)Nc1ccc(C)cc1)c1ccccc1 (stereo unspecified)	13	21%	-12%	1%	12%	-2%
Cn1nccc1C(=O)N1CCCCCCNC(=O)[C@@H]2C[C@@H](c3nc(-c4cccnc4)no3)C[C@@H]21	·	·	·	·	·	16%
Cc1ccc(C)c(Nc2cc(C(=O)NCCCN(C)C3CCCCC3)c3ccccc3n2)c1	·	·	15µM*	?	·	?
O=C1C2C3C=CC(C3)C2C(=O)N1c1cccnc1 (stereo unspecified)	15	13%	1%	-8%	0%	6%[57.4 µM]
CC(CCc1ccccc1)NC(=O)c1ccc2c(Cl)c3c(nc2c1)CCC3 (stereo unspecified)	·	·	·	·	·	-37%
COc1ccc(S(=O)(=O)NC2CCCCC2)c2cccnc12	·	·	·	·	·	28%
CC(C(=O)Nc1cnc2ccccc2c1)N1C(=O)c2ccccc2C1=O (stereo unspecified)	·	·	·	·	·	-4%
COc1cccc(-c2nnc3n2N=C(c2cc(OC)ccc2OC)CS3)c1	?	-2%	15µM*	?	-10%	-14%
CC1CCc2c(sc3nnn(CC(=O)Nc4c(C(C)C)cccc4C(C)C)c(=O)c23)C1 (stereo unspecified)	·	·	15µM*	?	·	-23%
CCCCN(CCCC)c1ccc(C=Nc2ccc(/C=C/c3ccnc4ccccc34)cc2)cc1C	·	·	10µM*	11µM*	·	·
O=C(c1ccccc1OC(F)(F)F)N1CCC2(CC1)CC(O)CCO2 (stereo unspecified)	·	·	·	·	·	20%
CCOc1cccc(C2Nc3ccccc3-c3cc(C)nn32)c1O (stereo unspecified)	·	·	-12%	4%	·	-8%
Cc1ccc(NC(=O)N2CCC(CCNC(=O)c3cccc(F)c3)CC2)cc1F	·	·	·	·	·	46%
CCOC(=O)C1CCN(Cc2cc(C(C)(C)C)c(O)c(C(C)(C)C)c2)CC1	?	7%	18µM*	?	1%	0%
